Shown is part of a subset that was picked to be rich in hits.
RXFP1 ag: qHTS Assay for Agonists of the Relaxin Receptor RXFP1; Potency, µM (highest dose often 57.5 µM), for the others: at the top dose activation, usual class: activators; AID 2676, 2010; HEK293T-RXFP1 cAMP TR-FRET, 30 min; response scale: percent of porcine relaxin response, buffer zero; actives 0.3% (n = 370,000); note: potency is the fitted concentration of half-maximal effect; % is set by controls: 0 for no effect and ±100 for the full control effect; nearly all actives have a fitted effect of over 60% in size
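HEK293T cells stably expressing RXFP1 were pretreated with the PDE4 inhibitor Ro 20174, exposed to compounds for 30 min at 37C, lysed, and cAMP was read by TR-FRET. Data normalized to buffer (basal) and 29 nM porcine relaxin (100%).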
RXFP1 antag: qHTS Assay for Antagonists of the Relaxin Receptor RXFP1; actives 0.59% (n = 350,000); activity change, negative = inhibition, % at 57.5 µM; HEK293-RXFP1, relaxin-stimulated cAMP HTRF, 30 min; stronger effect = lower value; Relaxin receptor 1 (Homo sapiens), Q9HBX9;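 active = activity change of -60% or lower, but not beyond a set lower limit; inconclusive = change between -60% and -40%, or beyond the set limit; inactive = change above -40%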; note: % is set by controls: 0 for no effect and ±100 for the full control effect
NPSR antag: qHTS Assay for Antagonists of the Neuropeptide S Receptor: cAMP Signal Transduction. AID 1461, 2008. Q6W5P4. actives 1% (n = 220,000). CHO-NPSR cells, cAMP TR-FRET, antagonist mode. Potency, µM (titrated, usually from 38.3 µM), for the others: at the highest dose activity change, negative = inhibition, most hits filed as inhibitors; note: potency is the fitted concentration of half-maximal effect; % is set by controls: 0 for no effect and ±100 for the full control effect; nearly all actives have a fitted effect of over 50% in size
GLP1R cytotox: qHTS of GLP-1 Receptor Inverse Agonists: Cytotox Screen; HEK293 cAMP-luciferase reporter cells, luminescence, 24 h; Potency, µM (top dose mostly 38.3 µM), inactives show top-dose activity change, negative = inhibition, usual class: inhibitors; actives 0.13% (n = 410,000);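 note: loss of luciferase light is scored as toxicity; potency is the fitted concentration of half-maximal effect; % is set by controls: 0 for no effect and ±100 for the full control effect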
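Quantitative HTS format, 1536 wells, 200 cells/uL seeded. Compounds: 23 nL, 24 h, 37 °C. Detection: luciferase reagent, luminescence at 12 min RT; decreased signal taken as cytotoxic.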
TSHR antag: Antagonists of the Thyroid Stimulating Hormone Receptor: HTS campaign. Thyrotropin receptor (Homo sapiens), P16473. TSHR-expressing cells, TSH-stimulated cAMP HTRF, 2 h; stronger effect = lower value. activity change, negative = inhibition, % at 11.5 µM. actives 0.2% (n = 330,000). AID 504810, 2011;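 active = activity change below a set negative limit, meaning inhibition stronger than a set level, cut at about -70% in these data; inconclusive = activity change between two set negative limits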; note: % is set by controls: 0 for no effect and ±100 for the full control effect
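Inhibition of cAMP made by TSHR-expressing cells under TSH stimulation (4nM final, EC80; 2 h, 37 deg C) is quantified with a one-step lysis HTRF kit, anti-cAMP cryptate versus cAMP-d2.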
PTHR1 agonist: qHTS for PTHR1 Agonists: Primary Screen; Potency, µM (doses to about 115 µM), without a hit: at the top dose activation, most hits filed as activators; HEK293 GP2 PTHR1 cells, GloSensor cAMP luminescence, 1 h; actives 0.075% (n = 410,000); note: potency is the fitted concentration of half-maximal effect; nearly all actives have a fitted effect of over 55% in size
Target sequence (Q03431 whole entry, looked up): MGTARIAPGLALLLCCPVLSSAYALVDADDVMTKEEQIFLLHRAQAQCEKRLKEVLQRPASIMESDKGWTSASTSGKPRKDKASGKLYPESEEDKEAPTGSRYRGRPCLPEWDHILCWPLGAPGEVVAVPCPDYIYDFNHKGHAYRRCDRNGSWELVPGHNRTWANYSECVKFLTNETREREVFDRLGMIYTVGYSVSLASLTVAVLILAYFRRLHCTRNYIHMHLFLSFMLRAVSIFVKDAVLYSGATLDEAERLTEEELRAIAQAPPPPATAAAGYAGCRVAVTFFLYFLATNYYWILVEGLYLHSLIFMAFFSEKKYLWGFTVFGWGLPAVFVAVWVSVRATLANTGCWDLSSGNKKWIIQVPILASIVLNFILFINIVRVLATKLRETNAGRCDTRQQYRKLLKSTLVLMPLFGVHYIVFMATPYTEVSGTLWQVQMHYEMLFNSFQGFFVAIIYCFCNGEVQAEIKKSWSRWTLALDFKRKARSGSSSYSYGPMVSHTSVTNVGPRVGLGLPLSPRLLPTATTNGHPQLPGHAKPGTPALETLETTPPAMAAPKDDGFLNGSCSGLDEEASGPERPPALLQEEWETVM
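HEK-293-derived GP2 cells expressing PTHR1 and a GloSensor cAMP reporter, 3,000/well, plated overnight, given luciferin plus IBMX (each 0.5 mM as added) for 1 h at 37 °C, then compound for 1 h at 37 °C. Luminescence was read after 15 min at room temperature.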
* hit, by the source's call; i = inactive; u = inconclusive; x = no result given; [ ] = dose if it differs, or a comment. Unless noted, calls come from the whole dose curve; as a rule, active = well fitted curve in the direction sought with a large enough effect; inconclusive = small, poorly fitted or top-dose-only effect, or another doubt; inactive = no such curve, though single readings can be large; an effect the other way counts as inactive or inconclusive.

SMILES	RXFP1 ag	RXFP1 antag	NPSR antag	GLP1R cytotox	TSHR antag	PTHR1 agonist
CCOc1cccc(CN2CCN(c3cccc(C(F)(F)F)c3)CC2)c1O	2.4%	-14.2	10µM*	12.0%	-5.0	i
CC(C)N(C(=O)Cn1cc(SCC(=O)Nc2ccccc2F)c2ccccc21)C(C)C	2.2%	-25.8	x	-21.9%	x	i
C=C(C)C(=O)OC1(C(F)(F)F)Oc2cc(C)ccc2NC1=O (stereo not drawn)	0.8%	-24.7	10µM*	u	-20.2	-13.1%
CCCNC(=O)c1nnsc1S(=O)(=O)c1ccc(Cl)cc1	-2.5%	-63.2*	u	u	u	-95.3%
COc1cccc(-n2c(-c3ccccc3)c[nH]c2=S)c1	-1.3%	-79.2*	x	u	-18.5	-7.9%
c1ccc2c(c1)CCC[C@H]2Nc1nc2ccccc2[nH]1	x	x	x	x	-8.4	x
CC1=CC(C)(C)n2c(O)c(N=NC(N)=S)c3cccc1c32	0.5%	-17.4	6.7%	u	-14.8	-6.4%
CC1CCCCC1NC(=O)CCCCCn1c(=S)[nH]c2ccsc2c1=O (stereo not drawn)	3.5%	-73.4*	x	4.6%	-5.0	-18.4%
COc1ccc2[nH]c3c(=O)n(CCCCC(=O)N4CCCC4)c(=S)[nH]c3c2c1	3.1%	-106.8*	-18.5%[46.1 µM]	10.4%	7.6	i
COc1cccc(C2c3c(-c4ccccc4O)n[nH]c3C(=O)N2Cc2ccco2)c1 (stereo not drawn)	4.7%	-4.6	-20.1%	-28.9%	-2.2	-95.5%
CC1CCN(CCCCOc2ccccc2[N+](=O)[O-])CC1	-0.5%	-4.4	1.0%[46.1 µM]	8.91µM*	-11.3	23.9%
CCCCCC(=O)Nc1ccc(C(=O)CN2C(=O)NC3(CCCCCC3)C2=O)cc1	0.2%	-89.8*	x	-12.3%	13.0	-1.8%
CCN(CC)CC(=O)Nc1ccc2c(c1)N(C(=O)CN(CC)CC)c1ccccc1CC2	-1.8%	6.1	-3.6%[46.1 µM]	3.98µM*	10.7	i
CNC(=S)N/N=C/c1cc(Br)cc(Br)c1O	-1.9%	4.7	16.8%	87.7%	-6.3	i
CCCC(=O)N1CCN(c2ccc(NC(=O)c3ccc([N+](=O)[O-])o3)cc2Cl)CC1	0.0%	13.5	3.98µM*	u	-18.2	-25.8%
COc1ccc2[nH]c3c(=O)n(CCCC(=O)NC4CCCCC4C)c(=S)[nH]c3c2c1 (stereo not drawn)	-2.0%	-65.6*	x	-0.2%	0.0	i
Cc1ccc(C(=O)Nc2nc(C(C)(C)C)cs2)s1	2.2%	-22.0	u	15.7%	-34.2	-16.3%[57.5 µM]
COc1ccc(/C(C)=C/C(=O)O)c(OC)c1	x	-3.2	x	x	x	x
CSc1ncccc1C(=O)N1CCC1(C)C(=O)NC(C)C (stereo not drawn)	x	x	x	-2.2%	x	-2.5%
Cc1ccc(OCC(=O)NNc2c3ccccc3nc3ccccc23)cc1	0.8%	-67.4*	-41.2%	-7.5%	-19.3	-45.0%
CC(=O)O[C@]1(C(C)=O)CC[C@H]2C3C=C(Cl)C4=CC(=O)[C@@H]5C[C@H]5[C@]4(C)C3CC[C@@]21C (stereo partly drawn)	x	x	12.6µM*	x	x	x
CCc1ccc(-n2c(=O)c3sc4ccccc4c3n(CC(=O)N(CC)Cc3ccccc3)c2=O)cc1	-1.0%	x	x	-8.1%	x	-9.6%
CNc1oc(-c2ccc(C)cc2)nc1P(=O)(c1ccccc1)c1ccccc1	-0.2%	-32.8	12.6µM*	-32.6%	14.8	i
O=C(O)c1ccc(NC2=C/C(=N/S(=O)(=O)c3ccccc3)c3ccccc3C2=O)cc1	-3.8%	7.6	u	u	-73.6*	-50.4%
CCCC(=O)NC(c1ccc(C(C)C)cc1)c1ccc2cccnc2c1O (stereo not drawn)	0.4%	u	x	-0.3%	-5.2	-0.8%
SMILES	RXFP1 ag	RXFP1 antag	NPSR antag	GLP1R cytotox	TSHR antag	PTHR1 agonist
COc1cc(/C=N/NC(N)=S)cc(Br)c1OCc1ccccc1F	0.2%	x	-46.3%	5.62µM*	-1.7	i
CNC[C@H](O)[C@@H](O)[C@H](O)[C@H](O)CO	x	-2.9	x	x	x	x
O=C(NCCc1ccccc1)c1ccc2c(c1)N(Cc1ccc(F)cc1)C(=O)CS2	-2.2%	-16.8	x	-13.5%	x	-63.6%
CC(NC(=O)/C(C#N)=C/c1cccs1)c1ccccc1 (stereo not drawn)	-0.1%	-32.3	-19.7%	-15.5%	-11.8	i
CC(=O)OC[C@H]1O[C@@H](OC(C)=O)[C@H](OC(C)=O)[C@@H]1OC(C)=O	x	13.4	x	x	x	x
O=C1CCCc2c(O)cccc21	x	-3.8	x	x	x	x
Cc1cccc(CNS(=O)(=O)c2csc(C(N)=O)c2)c1	0.9%	-13.6	x	-21.6%	-70.2*	-17.2%
Nc1nc(-c2ccccc2)c(-c2ccccc2)s1	2.1%	1.7	-2.0%[46.1 µM]	1.2%	-8.1	-5.2%[57.5 µM]
O=c1[nH]c(=O)n([C@H]2O[C@H](CO)[C@@H](O)[C@@H]2O)cc1/C=C\Br	x	5.1	x	x	x	x
COCCn1nnnc1C(c1cc2cc(C)ccc2[nH]c1=O)N1CCN(C2CCCCC2)CC1 (stereo not drawn)	0.1%	-23.4	0.4%[46.1 µM]	11.2µM*	10.6	-2.4%[57.5 µM]
CCN(CC)CCNC(=O)c1ccc2c(c1NCCO)C(=O)c1ccccc1C2=O	1.9%	-6.6	u	5.01µM*	-21.7	-26.9%
COC(=O)c1ccc(COc2ncnc3ccccc23)o1	15.8µM*	8.5	x	21.0%	15.1	i
CC1=NN(C(N)=S)C(=O)C1N=Nc1c(Br)cc(Br)cc1Br (stereo not drawn)	-3.1%	-64.3*	x	-16.0%	-42.7	-36.3%
S=c1[nH]nc(-c2ccccc2)o1	u	3.3	-16.9%[46.1 µM]	-18.5%	63.1	i
CC(C)C(=O)Nc1cccc(C(F)(F)F)c1	x	-7.9	x	x	x	x
COc1ccc(NC(=O)CN(C)CC(=O)N2CCCCCC2)cc1	0.0%	-89.7*	x	5.0%	14.5	i
COc1ccc(N(Cc2cccs2)C(=O)c2ccc(C(C)(C)C)cc2)cc1	-0.6%	-72.9*	x	3.6%	x	-35.4%
O=C(c1cccc(NS(=O)(=O)c2ccccc2)c1)N1CCN(c2ccccc2)CC1	-0.5%	-117.1*	x	0.6%	5.5	-11.1%
O=C1c2ccccc2C(=O)N1C1C=CC=CC=C1	x	1.2	x	0.3%	x	i
O=C(Cn1cnc2c(OCc3ccccc3)ncnc21)N[C@H](CO)Cc1cc2ccccc2[nH]1	x	x	x	-10.0%	-6.8	i
Cc1cc(OC(C)C(=O)N(Cc2ccco2)Cc2ccccc2F)cc(C)c1Cl (stereo not drawn)	-5.5%	-71.9*	x	6.3%	x	-6.2%
